# Source: PubChem BioAssay (Tox21)
# Inconclusive results are not listed. A call without a number means that no potency is given here. The source made the active and inactive calls. Calls follow the shape of the dose curve; as a rule, active = well fitted activation curve with a large enough effect in the signal ratio in the repeat runs (not every such curve was filed as active); inconclusive = weak or mixed curves, or effect the other way; inactive = no such curve, though single readings can be large or run the other way; the % refers to the signal ratio.
# Molecular target: Peroxisome proliferator-activated receptor gamma (Homo sapiens) (UniProt P37231)
# Assay: qHTS assay to identify small molecule agonists of the peroxisome proliferator-activated receptor gamma (PPARg) signaling pathway (AID 743094)
# Conditions: HEK293H PPARg-UAS-bla, beta-lactamase FRET ratio, 17 h; series mostly up to 57 µM
# From the text: U.S. Tox21 Program National Center for Advancing Translational Sciences [NCATS] NIH Chemical Genomics Center [NCGC] U.S. Environmental Protection Agency [EPA] National Institutes of Environmental Health Sciences [NIEHS] National Toxicology Program [NTP] U.S. Food and Drug Administration [FDA] Tox21 Assay Overview: The peroxisome proliferator-activated receptors (PPARs) are lipid-activated transcription factors of the nuclear receptor superfamily with three distinct subtypes namely PPAR alpha, PPAR delta (also called PPAR beta) and PPAR gamma (PPARg). All these subtypes heterodimerize with Retinoid X receptor (RXR) and these heterodimers regulate transcription of various genes. PPAR-gamma receptor (glitazone receptor) is involved in the regulation of glucose and lipid metabolism. To identify the compounds that activate PPAR-gamma signaling, GeneBLAzer PPAR gamma UAS-bla HEK293H cell line (Invitrogen, Carlsbad, CA, USA) containing a beta-lactamase reporter gene under control of the control of an upstream activator sequence (UAS) stably integrated into HEK293H cells was used to screen Tox21 compound library.
# Tox21 Assay Protocol Summary: PPARg-bla cells were dispensed at 3000 cells/6uL/well in 1536-well black wall/clear bottom plates using a Multidrop Combi (Thermo Fisher Scientific, Waltham, MA) dispenser. After the assay plates were incubated at 37C and 5% CO2 for 5 h, 23 nL of compounds dissolved in DMSO, positive controls or DMSO only was transferred to the assay plate by a Pintool station (Kalypsys, San Diego, CA). The assay plates were incubated at 37C for 17 h. After 1 uL of LiveBLAzerTM B/G FRET substrate was added using a Bioraptr Flying Reagent Dispenser (FRD) workstation (Beckman Coulter, Indianapolis, IN, USA), the plates were incubated at room temperature for 1 h, and fluorescence intensity was measured by an Envision plate reader (PerkinElmer, Shelton, CT).
# Sequence of Peroxisome proliferator-activated receptor gamma (Homo sapiens) (P37231 whole entry, looked up): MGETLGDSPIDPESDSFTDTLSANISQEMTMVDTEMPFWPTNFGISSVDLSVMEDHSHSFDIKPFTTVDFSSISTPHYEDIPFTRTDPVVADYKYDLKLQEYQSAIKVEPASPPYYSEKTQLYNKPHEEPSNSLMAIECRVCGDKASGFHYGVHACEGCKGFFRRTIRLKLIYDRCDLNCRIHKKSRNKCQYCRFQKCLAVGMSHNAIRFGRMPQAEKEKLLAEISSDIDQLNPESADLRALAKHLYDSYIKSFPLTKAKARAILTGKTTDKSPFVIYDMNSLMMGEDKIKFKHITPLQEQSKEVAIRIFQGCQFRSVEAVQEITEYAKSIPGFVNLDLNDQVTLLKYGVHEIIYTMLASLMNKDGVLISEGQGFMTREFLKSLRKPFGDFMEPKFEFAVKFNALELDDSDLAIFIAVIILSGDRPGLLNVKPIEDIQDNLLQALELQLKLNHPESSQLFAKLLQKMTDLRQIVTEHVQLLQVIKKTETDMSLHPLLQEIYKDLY
row,Compound,Potency
1,C[C@]12CC[C@H]3[C@@H](CCC4=CC(=O)CC[C@@H]43)[C@@H]1CC[C@@H]2O,inactive
2,CC(C)Nc1nc(Cl)nc(NC(C)C)n1,inactive
3,CCCCOC(=O)COC(=O)c1ccccc1C(=O)OCCCC,inactive
4,CC1CC(=O)O1 (stereo not given),inactive
5,COc1ccc(C=O)cc1OC,inactive
6,N#CCCCCC#N,inactive
7,CC(C)COC(=O)c1ccccc1C(=O)OCC(C)C,inactive
8,C=CC(Cl)CCl (stereo not given),inactive
9,O=NN(c1ccccc1)c1ccccc1,inactive
10,Nc1ncn[nH]1,inactive
11,O=P(OCCCl)(OCCCl)OCCCl,inactive
12,CN(C)P(=O)(N(C)C)N(C)C,inactive
13,CNC(=S)S,inactive
14,CC(C)CON=O,inactive
15,N#CC(c1ccccc1)c1ccccc1,inactive
16,CC[n+]1c(-c2ccccc2)c2cc(N)ccc2c2ccc(N)cc21,inactive
17,CCOP(=S)(OCC)SCn1c(=O)oc2cc(Cl)ccc21,inactive
18,CNC(=O)CSP(=S)(OC)OC,inactive
19,Oc1ccc(Cl)cc1Cc1ccccc1,inactive
20,COP(=S)(OC)Oc1ccc(S(=O)(=O)N(C)C)cc1,inactive

row,Compound,Potency
1,OCCOCCO,inactive
2,CNC(=O)Oc1cccc2c1OC(C)(C)C2,inactive
3,ClCc1ccccn1,inactive
4,CC1=C(C(=O)Nc2ccccc2)SCCO1,inactive
5,CCN(CC)C(=O)C(C)Oc1cccc2ccccc12 (stereo not given),inactive
6,C[C@]12CCC(=O)C=C1CC[C@@H]1[C@@H]2CC[C@@]2(C)[C@H]1CC[C@]2(C)O,inactive
7,CC(C)=CC1C(C(=O)OCN2C(=O)C3=C(CCCC3)C2=O)C1(C)C (stereo not given),inactive
8,C[N+](C)(C)CC(=O)O,inactive
9,Cc1cccc(N=Nc2ccc(N(C)C)cc2)c1,inactive
10,CCCCOCC1CO1 (stereo not given),inactive
11,CC(C)(O)C#N,inactive
12,CCCCSP(=O)(SCCCC)SCCCC,inactive
13,CCOC(=O)c1ccccc1N,inactive
14,CCCCCCCCCCCCCl,inactive
15,O=S(=O)(O)C(F)(F)C(F)(F)C(F)(F)C(F)(F)C(F)(F)C(F)(F)C(F)(F)C(F)(F)F,inactive
16,CCC(=O)Nc1ccc(Cl)c(Cl)c1,inactive
17,CCCCCCCCCc1ccc(O)cc1,inactive
18,Nc1ccc([N+](=O)[O-])cc1N,inactive
19,CS(=O)(=O)NC(=O)c1cc(Oc2ccc(C(F)(F)F)cc2Cl)ccc1[N+](=O)[O-],inactive
20,NC(=O)CN1CCCC1=O,inactive
